This is a sample that favours compounds with a hit; in the whole collection about 3.4% have one here.
AmpC detergent – qHTS Inhibitors of AmpC Beta-Lactamase (assay with detergent); 370,000 tested, 0.041% active; Potency, µM (doses to about 114 µM), for inactives: at the highest dose activity change, negative = inhibition, most hits filed as inhibitors; AmpC hydrolysis of nitrocefin, absorbance 480 nm, 0.01% Triton;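 note: 0% = no-compound wells and -100% = no-enzyme wells; nearly all actives have a fitted effect of over 25% in size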
Target sequence (P00811 whole entry, looked up): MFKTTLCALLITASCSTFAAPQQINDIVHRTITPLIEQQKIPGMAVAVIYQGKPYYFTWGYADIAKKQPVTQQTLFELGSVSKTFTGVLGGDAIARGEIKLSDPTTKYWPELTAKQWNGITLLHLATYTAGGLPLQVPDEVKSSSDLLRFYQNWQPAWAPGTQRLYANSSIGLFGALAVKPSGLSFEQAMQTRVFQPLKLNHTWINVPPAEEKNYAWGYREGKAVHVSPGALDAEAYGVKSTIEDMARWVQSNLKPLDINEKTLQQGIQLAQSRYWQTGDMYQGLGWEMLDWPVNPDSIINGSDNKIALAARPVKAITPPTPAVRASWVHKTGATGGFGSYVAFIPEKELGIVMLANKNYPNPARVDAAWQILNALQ
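20 mM phosphate pH 7.0 + 0.01% (detergent screen) or 0.0001% Triton X-100; 5.3 nM AmpC reagent; cpd preinc 15 min RT; nitrocefin (800 uM stock) to start; A480 q20 s × 4 min; Activity was normalised to no-enzyme and no-compound control wells.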
RE007 growth inh – qHTS Assay for Inhibitors of the HIV-1 protein Vpr; S. pombe RE007 Vpr strain, BacTiter-Glo ATP luminescence, 24 h; 360,000 tested, 0.21% active; Potency, µM (titrated, usually from 92.2 µM), inactives show top-dose activity change, negative = less growth, actives largely listed as inhibitors; active = well fitted falling curve with a large enough effect; inconclusive = small, poorly fitted or top-dose-only effect; inactive = no such curve, though single readings can be large or run the other way; note: nearly all actives have a fitted effect of over 50% in size
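Fission yeast strain RE007, carrying one chromosomally integrated HIV-1 vpr copy, was seeded at OD 0.01 in PMG+AL medium with 23 nL pinned compound. After 24 h at 30 °C and 99% humidity, viability was read by BacTiter-Glo luminescence.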
Sm TGR block – qHTS Assay for the Inhibitors of Schistosoma Mansoni Peroxiredoxins | purified TGR, DTNB reduction, TNB absorbance 405 nm | Potency, µM (series often up to 114 µM), inactives show top-dose activity change, negative = inhibition, hits mostly inhibitors | 360,000 tested, 3% active; note: nearly all actives have a fitted effect of over 60% in size
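Kinetic colorimetric format: TGR-catalysed, NADPH-driven DTNB reduction monitored via TNB absorbance. Enzyme dispensed at 20 nM; compound exposure 15 min at room temperature before reaction start.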
AmpC inh no detg – qHTS Inhibitors of AmpC Beta-Lactamase (assay without detergent) | AmpC nitrocefin hydrolysis, absorbance 480 nm, 0.0001% Triton | Potency, µM (highest dose often 57.1 µM), for the others: at the top dose activity change, negative = inhibition, most hits filed as inhibitors | 330,000 tested, 0.52% active | AID 485341, 2010;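 note: plate controls were no compound for no effect and no enzyme for full effect; nearly all actives have a fitted effect of over 20% in size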
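AmpC (5.3 nM in the dispensed reagent) in 20 mM phosphate pH 7.0 with 0.01% (detergent screen) or 0.0001% Triton X-100 was preincubated with compounds for 15 min at room temperature. Nitrocefin was then added from an 800 uM solution, and hydrolysis was followed at 480 nm.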
Giardia FBPA inh – qHTS Assay for Inhibitors of Fructose-1,6-bisphosphate Aldolase from Giardia Lamblia. A8B2U2. Potency, µM (titrated, usually from 59.6 µM), for inactives: at the highest dose activity, negative = inhibition, usual class: inhibitors. 290,000 tested, 0.71% active. purified Giardia FBPA; note: nearly all actives have a fitted effect of over 55% in size
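40 nM FBPA preincubated 10 min at RT with compound (up to 57.5 uM final), then substrate plus GAPDH/TPI/NAD/arsenate coupling and diaphorase/resazurin added. Fluorescence read after 20 min at RT, 525/598 nm.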
* hit, by the source's call; ? = inconclusive; . = no result shown. Unless noted, calls come from the whole dose curve; as a rule, active = well fitted curve in the direction sought with a large enough effect; inconclusive = small, poorly fitted or top-dose-only effect, or another doubt; inactive = no such curve, though single readings can be large; an effect the other way counts as inactive or inconclusive. Unless noted, % is set by controls: 0 for no effect and ±100 for the full control effect; potency is the fitted concentration of half-maximal effect.

SMILES | AmpC detergent | RE007 growth inh | Sm TGR block | AmpC inh no detg | Giardia FBPA inh
CCn1cc(C(=O)NCc2ccco2)c(=O)c2cc(F)c(N3CCN(C(=O)c4ccco4)CC3)cc21 | -13% | 10% | 20µM* | 220% | -4%
Oc1cc2c(cc1C(c1ccc(Br)cc1)N1CCCC1)OCO2 (centres undefined) | -4% | ? | 0.71µM* | -31% | -29%
CC(=O)c1ccc(NC(=O)/C=C/c2ccc(C)o2)cc1 | 26% | . | 11µM* | . | .
CC[C@H](C)[C@H](NC(=O)[C@H](CCC(=O)O)NC(=O)[C@H](C)NC(=O)[C@@H](NC(=O)[C@H](Cc1cnc[nH]1)NC(=O)[C@@H](NC(=O)[C@H](CCC(=O)O)NC(=O)[C@H](C)NC(=O)[C@@H](NC(=O)[C@H](CC(C)C)NC(=O)[C@H](Cc1cnc[nH]1)NC(=O)[C@H](Cc1cnc[nH]1)NC(=O)[C@H](CC(C)C)NC(=O)[C@H](Cc1c[nH]c2ccccc12)NC(=O)[C@H](Cc1ccccc1)NC(=O)[C@H](CCCNC(=N)N)NC(=O)[C@H](CCCNC(=N)N)NC(=O)[C@H](CCCNC(=N)N)NC(=O)[C@H](CC(C)C)NC(=O)[C@H](CC(=O)O)NC(=O)[C@H](CCC(N)=O)NC(=O)[C@@H](NC(=O)[C@H](CO)NC(=O)[C@H](CCCCN)NC(=O)CNC(=O)[C@H](CCCCN)NC(=O)[C@H](CC(=O)O)NC(=O)[C@H](Cc1cnc[nH]1)NC(=O)[C@H](CC(C)C)NC(=O)[C@H](CC(C)C)NC(=O)[C@H](CCC(N)=O)NC(=O)[C@@H](NC(=O)[C@H](CCC(=O)O)NC(=O)[C@H](CO)NC(=O)[C@@H](NC(=O)[C@H](C)N)C(C)C)[C@@H](C)CC)[C@@H](C)CC)[C@@H](C)CC)[C@@H](C)CC)[C@@H](C)O)C(=O)O | . | . | . | . | 7%
CC(C)c1ccc(/C=C(\c2nc3ccccc3[nH]2)S(=O)(=O)c2ccccc2)cc1 | ? | -5% | -1% | -50% | 6%
COc1ccc(N2C(=O)NC(=O)/C(=C/c3ccc([N+](=O)[O-])s3)C2=O)cc1 | -2% | ? | 7.1µM* | -34% | ?
CSc1ccccc1C(=O)C1CCCN(C(=O)c2csnn2)C1 (centres undefined) | 6% | 1% | -4% | 2% | -4%
COC(=O)c1ccc(C2Nc3c(C)cc(C)cc3C3C=CCC32)cc1 (centres undefined) | -6% | . | 1.1µM* | . | .
COC(=O)CCCNC(=O)CC1C(=O)NCCN1Cc1ccoc1 (centres undefined) | 1% | -5% | 45µM* | -15% | -7%
C=CCOC(=O)/C(=C/c1ccco1)NC(=O)/C=C/c1ccccc1 | 9% | -2% | 40µM* | -19% | -2%
O=C(COC(=O)CSc1ccc([N+](=O)[O-])cc1)NC1CCCCCCC1 | ? | 36% | -3% | 32µM* | .
NS(=O)(=O)c1ccc(NC(=O)CCn2c(=O)oc3ccccc32)cc1 | 0% | . | -2% | . | .
Cc1c(Cl)cccc1NC(=O)CSC(C)c1nc2ccccc2c(=O)[nH]1 (centres undefined) | 1% | 22% | -3% | -3% | -18%
Cc1ccc(-c2csc3nc(CSc4nnc(-c5ccc(Cl)cc5)n4C)[nH]c(=O)c23)cc1 | ? | -6% | -9% | -29% | 5%

Bioassay records: PubChem, National Center for Advancing Translational Sciences (NCATS)
